The text below walks through data of publication PMC5540273 (PLoS ONE, 2017).

What all share (conditions): concentration: 1 μM, replicates: in singlicate; n = 1
The subject of experiment [1] is T1, VPS34.
T1 construct: gene PIK3C3

Experiment [2] concerns VRK2.
Experiment [3] has as its system WEE1.
In experiment [4] the test system is WEE2.
Experiment [5] has as its system WNK1.
The test system of experiment [6] is WNK2.
The test system of experiment [7] is WNK3.
Experiment [8] relates to WNK4.
Experiment [9] deals with T2, YANK1.
T2 construct: gene STK32A

Experiment [10] relates to T3, YANK2.
T3 construct: gene STK32B

The test system of experiment [11] is T4, YANK3.
T4 construct: gene STK32C

The test system of experiment [12] is T5, YES.
T5 construct: gene YES1

The test system of experiment [13] is T6, YSK1.
T6 construct: gene STK25

In experiment [14] the test system is T7, YSK4.
T7 construct: gene MAP3K19

The test system of experiment [15] is ZAK.
The subject of experiment [16] is ZAP70.
The subject of experiment [17] is T8, p38-alpha.
T8 construct: gene MAPK14

Experiment [18] has as its system T9, p38-beta.
T9 construct: gene MAPK11

Experiment [19] concerns p38-delta.
For experiment [20], the system named is T10, p38-gamma.
T10 construct: gene MAPK12
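Further: KINOMEscan kinase panel screen.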

As for `CCCCCc1nc2c(N)ncnc2n1CCCCC` [SKF-97255], the “%Inh” value in experiment [1] stood at 0%; in experiment [2], 0%; in experiment [3] it was 0%; in experiment [4], 3%; in experiment [5], 7%; in [6] it was 0%. Also, the “%Inh” value in experiment [7] came out at 0%; in experiment [8], 0%; in experiment [9] it was 0%; in experiment [10] it was 12%; in [11], 0%; in experiment [12], 0%. Besides, the “%Inh” value in experiment [13] worked out at 12%; in experiment [14], 14%; in experiment [15], 13%; in [16], 13%; in [17] it was 0%; in experiment [18] it was 19%. In addition, the “%Inh” value in experiment [19] was 0%; in experiment [20], 50%.
Turning to `Cc1nnc(-c2ccc3occ(-c4ccc(C(C)O)cc4)c3c2)o1` (centres unmarked), the “%Inh” value in experiment [1] is given as 18%; in experiment [2], 0%; in experiment [3], 8%; in [4], 7%; in [5], 0%; in experiment [6], 0%. The “%Inh” value is listed as 0% in [7]; 0% in experiment [8]; 5% in experiment [9]; 2% in experiment [10]; 0% in experiment [11]; 3% in experiment [12]. The “%Inh” value is listed as 0% in experiment [13]; 19% in [14]; 46% in experiment [15]; 1% in experiment [16]; 10% in experiment [17]; 13% in experiment [18]. Besides, the “%Inh” value in [19] is 0%; in experiment [20], 1%.
As to `COc1ccc(CNC(=O)NC2CCN(c3ccnc(Nc4ccc(OC)cc4)n3)C2)cc1` (centres unmarked) [GSK1379727], the “%Inh” value is 0% in experiment [1]; 32% in [2]; 9% in [3]; 7% in [4]; 4% in [5]; 0% in experiment [6]. In addition, the “%Inh” value came to 44% in experiment [7]; 63% in [8]; 0% in experiment [9]; 0% in [10]; 8% in experiment [11]; 3% in experiment [12]. The “%Inh” value in [13] was determined as 0%; in [14], 36%; in experiment [15], 0%; in [16], 0%; in experiment [17], 11%; in experiment [18] it was 0%. Also, the “%Inh” value was determined as 8% in experiment [19] and 45% in [20].
`Cc1nnc(-c2ccc3ncc(-c4ccc(S(C)=O)cc4)n3c2)o1` (centres unmarked): the “%Inh” value in experiment [1] was 27%; in experiment [2], 0%; in experiment [3], 0%; in experiment [4] it was 13%; in [5] it was 0%; in experiment [6], 1%. Moreover, the “%Inh” value in [7] is recorded as 0%; in experiment [8] it was 7%; in [9], 0%; in experiment [10], 0%; in [11], 5%; in experiment [12] it was 0%. Also, the “%Inh” value was found to be 0% in [13]; 3% in [14]; 0% in experiment [15]; 0% in experiment [16]; 9% in experiment [17]; 1% in experiment [18]. In addition, the “%Inh” value worked out at 7% in experiment [19] and 10% in [20].
With `NCC(NC(=O)c1cc(-c2cn[nH]c2)c(-c2ccnc3[nH]ccc23)s1)c1ccccc1.O=C(O)C(F)(F)F.O=C(O)C(F)(F)F` (centres unmarked) [GSK1325775], the “%Inh” value in experiment [1] worked out at 59%; in [2], 0%; in experiment [3], 0%; in experiment [4], 0%; in experiment [5], 6%; in [6], 9%. Moreover, the “%Inh” value was 21% in [7]; 24% in experiment [8]; 15% in experiment [9]; 0% in [10]; 8% in experiment [11]; 0% in experiment [12]. The “%Inh” value came to 24% in [13]; 99.8% in experiment [14]; 4% in experiment [15]; 0% in experiment [16]; 10% in experiment [17]; 0% in experiment [18]. In addition, the “%Inh” value is 10% in experiment [19] and 27% in experiment [20].
As for `N#Cc1c(N2CCOCC2)sc(-c2ccn[nH]2)c1-c1ccc(Cl)cc1`, the “%Inh” value in experiment [1] was determined as 86%; in [2] it was 35%; in experiment [3], 0%; in experiment [4], 0%; in [5], 0%; in experiment [6], 4%. Further, the “%Inh” value in experiment [7] is given as 14%; in experiment [8], 34%; in [9], 0%; in [10], 0%; in [11] it was 16%; in experiment [12], 7%. The “%Inh” value in experiment [13] worked out at 0%; in experiment [14] it was 28%; in [15] it was 0%; in experiment [16], 0%; in experiment [17] it was 7%; in experiment [18], 14%. For the same compound, the “%Inh” value in experiment [19] turned out to be 0%; in experiment [20] it was 6%.
Turning to `CN(C1=C(c2ccccc2)C(=O)NC1=O)c1ccccc1` [SB-334860], the “%Inh” value was 0% in [1]; 8% in experiment [2]; 13% in experiment [3]; 0% in experiment [4]; 8% in [5]; 28% in experiment [6]. Moreover, the “%Inh” value is 17% in experiment [7]; 1% in [8]; 0% in experiment [9]; 15% in [10]; 17% in experiment [11]; 17% in experiment [12]. Also, the “%Inh” value in experiment [13] turned out to be 21%; in [14], 9%; in experiment [15], 79%; in experiment [16], 0%; in [17], 0%; in experiment [18], 5%. In addition, the results for the “%Inh” value in [19] and in [20] were 22% and 5%, respectively.
With `Cc1cccc(-c2nc(Nc3ccc4ncsc4c3)c3ccccc3n2)n1` [GW867588], the “%Inh” value in experiment [1] is 0%; in [2] it was 0%; in experiment [3] it was 8%; in experiment [4], 6%; in experiment [5] it was 0%; in [6] it was 6%. Moreover, the “%Inh” value in experiment [7] amounted to 31%; in experiment [8], 0%; in experiment [9] it was 0%; in experiment [10], 0%; in [11], 29%; in experiment [12], 0%. Also, the “%Inh” value in [13] was 0%; in experiment [14], 11%; in [15] it was 0%; in experiment [16], 10%; in experiment [17] it was 0%; in experiment [18] it was 0%. In addition, the “%Inh” value in [19] and in experiment [20] was 0% throughout.
Regarding `Cc1ccc(NC(=O)c2ccnc(N3CCN(C)CC3)c2)cc1-c1ccc(C(=O)NCC2CC2)cc1` [GW775604], the “%Inh” value in experiment [1] was 0%; in experiment [2], 17%; in experiment [3], 0%; in experiment [4], 0%; in experiment [5] it was 0%; in [6], 0%. The “%Inh” value in experiment [7] is listed as 0%; in experiment [8], 0%; in [9], 0%; in experiment [10], 1%; in [11] it was 0%; in experiment [12], 0%. The “%Inh” value is given as 19% in [13]; 0% in [14]; 0% in experiment [15]; 0% in [16]; 32% in experiment [17]; 35% in experiment [18]. Further, the figures for the “%Inh” value in experiment [19] and in experiment [20] were 10% and 0%, respectively.
For the compound `c1ccc(-c2n[nH]cc2-c2ccnc3ccccc23)nc1` [GW271431], the “%Inh” value in [1] came to 20%; in experiment [2] it was 0%; in experiment [3], 9%; in experiment [4] it was 2%; in experiment [5], 7%; in [6], 11%. Also, the “%Inh” value is recorded as 15% in experiment [7]; 0% in experiment [8]; 19% in [9]; 4% in experiment [10]; 18% in [11]; 21% in experiment [12]. In addition, the “%Inh” value in experiment [13] amounted to 1%; in experiment [14], 28%; in [15] it was 28%; in [16] it was 0%; in [17], 29%; in experiment [18] it was 0%. The “%Inh” value in experiment [19] is 52%; in experiment [20], 0%.
